This passage reports survival results from PubChem BioAssay AID463173 (ICCB-Longwood Screening Facility, Harvard Medical School, 2010).

The whole screen tested about 52,000 compounds, of which about 1,700 (3.3%) were called active. Rule as the data show it: active = survival mostly below about 52% (no sharp cut-off); inactive = mostly above about 56%. The entries come from a sample that favours actives as a whole.

This assay concerns Wild type. As to the kind of experiment: growth inhibition of S. aureus wild type versus tarO mutant, primary screen, teichoic acid synthesis inhibitors, RN4220, OD600 (AID 463173). The note with it: S. aureus RN4220 wild type/DeltatarO growth, OD600, 18 h, active compounds read low, screened at 18.75 µg/mL (by protocol).
For `Cc1ccc(NC(=O)CSc2nnc3nc(C)cc(C)n23)cc1`, the survival is 73% (inactive).

Take `CCc1ccc(OC(C)c2nc(-c3ccc(-n4cccc4)cc3)no2)cc1` (centres undefined): the survival was -4% (active).

`C1CCC2(C1)OCC1(CO2)COC2(CCCC2)OC1`: the survival was 111% (inactive).

With `N=C1SCC(=O)N1c1ccc(Cl)cc1`, the survival was 124% (inactive).

Turning to `CCOC(=O)c1cc(S(=O)(=O)Nc2cc(C)c(Cl)cc2OC)[nH]n1`, the survival is 98% (inactive).

Turning to `COC(=O)c1c(NC(=O)CCCOc2ccccc2)sc2c1CCC(C)C2` (centres undefined), the survival was 20% (inactive).

On to `CCOc1ccc(OCC)c(NS(=O)(=O)c2c(C(=O)N3CCCCCC3)c(C)n(C)c2C)c1`, for which the survival is 71% (inactive).

For the molecule `Cc1ccc(CSc2nc(-c3ccc(C(C)(C)C)cc3)nc3cc(=O)[nH]n23)cc1`, the survival was 113% (inactive).

As to `Cc1ccc(NC(=O)CN2C(=O)C(C)(C)c3cc(S(=O)(=O)N4CCCCC4)ccc32)c(Br)c1`, the survival is 63% (inactive).

With `CC(C)c1ccc(OC(=O)c2cc(-c3ccccc3)on2)cc1`, the survival was 106% (inactive).

Take `Cc1ccc(Nc2c(-c3ccc(C)cc3)nc3c(C)cccn23)cc1`: the survival was -1% (active).

Turning to `O=c1cc(O)n(-c2ccccc2)c(=S)[nH]1`, the survival was 99% (inactive).

For the molecule `COCCCN1C(=O)c2[nH]nc(-c3ccccc3O)c2C1c1ccc(OC)cc1` (centres undefined), the survival is 85% (inactive).

Turning to `CCC(Cn1nnc2ccccc2c1=O)NC(=O)Nc1ccccc1OC` (centres undefined), the survival was 93% (inactive).

Regarding `Cc1cc(Cl)ccc1NS(=O)(=O)c1c(C(=O)N2CCC(C)CC2)c(C)n(C)c1C`, the survival was 14% (active).

For the molecule `Cc1ccc2occ(-c3cc(-c4ccc(F)cc4)nc4c3COc3ccc(F)cc3-4)c(=O)c2c1`, the survival is 76% (inactive).

For the molecule `COc1cccc(-n2c(=O)c3c(C)c(C(=O)N(C)C)sc3n(Cc3cccc(C)c3)c2=O)c1`, the survival is 10% (active).

In the case of `O=S(=O)(c1ccc(Cl)cc1)c1nc(-c2cccs2)oc1N1CCCCC1`, the survival was 45% (inactive).

Regarding `COc1ccccc1NC(=O)c1oc2ccccc2c1NC(=O)c1c(F)cccc1F`, the survival was 60% (inactive).

For the molecule `CCC(C(=O)NCCc1ccc(OC)c(OC)c1)n1nc(C)c2sc3ccccc3c2c1=O` (centres undefined), the survival was 79% (inactive).

Regarding `COc1ccc2c(c1)CCc1c(C(=O)Nc3c(C)nn(Cc4ccccc4)c3C)noc1-2`, the survival was 92% (inactive).

Regarding `COc1cc(Cl)c(C)cc1NC(=O)Cn1cc(S(=O)(=O)N2CCN(c3ccccc3F)CC2)c2ccccc2c1=O`, the survival is 68% (inactive).

As for `CCn1cc(C(=O)N2CCN(c3cc(Cl)ccc3C)CC2)c(=O)c2cc(S(=O)(=O)N3CCOCC3)ccc21`, the survival was 86% (inactive).

On to `COc1ccc(-c2noc(CCC(=O)Nc3ccc(C(F)(F)F)cc3)n2)cc1`, for which the survival is 84% (inactive).
